An excerpt weighted towards active compounds, which were near 11% of everything screened.
Tau fluor counter: Counterscreen qHTS for Inhibitors of Tau Fibril Formation, Fluorescence Polarization. tau K18 P301L Alexa594 fluorescence, heparin fibrillization. 280,000 compounds, 0.93% hits. Potency, µM (titrated, usually from 57.7 µM), without a hit: top-dose activity change, negative = decrease; note: potency is the fitted concentration of half-maximal effect; nearly all actives have a fitted effect of over 55% in size
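Human K18 P301L tau (15 uM unlabeled plus 0.24 uM Alexa 594-labeled, final) in 100 mM sodium acetate pH 7 was mixed with compound and 20 uM heparin and incubated 6 hr at 37 C.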
G9a block: qHTS Assay for Inhibitors of Histone Lysine Methyltransferase G9a | G9a H3K9 monomethylation, AlphaScreen, 2 h | Potency, µM (series often up to 102 µM), for the others: at the top dose activity, negative = inhibition, usual class: inhibitors | 350,000 compounds, 8.8% hits | AID 504332, 2011; note: potency is the fitted concentration of half-maximal effect; nearly all actives have a fitted effect of over 75% in size
Target sequence (Q96KQ7 913-1193 limits assumed): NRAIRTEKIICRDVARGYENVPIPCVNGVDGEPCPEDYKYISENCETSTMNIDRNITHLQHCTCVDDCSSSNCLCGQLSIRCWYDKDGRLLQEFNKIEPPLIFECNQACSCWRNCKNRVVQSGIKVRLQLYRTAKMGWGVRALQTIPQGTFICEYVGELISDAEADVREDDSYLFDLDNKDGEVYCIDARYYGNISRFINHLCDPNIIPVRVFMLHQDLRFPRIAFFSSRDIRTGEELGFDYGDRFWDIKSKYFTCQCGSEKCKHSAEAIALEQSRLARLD
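Readings reflect AlphaScreen signal from monomethyl-H3K9 antibody detection. HMT at 20 nM; substrate b-H3K9 500 nM; cofactor SAM 20 uM; 2 h RT reaction; compounds tested as titrations in qHTS with 15 min preincubation.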
Tau fibril FP: qHTS for Inhibitors of Tau Fibril Formation, Fluorescence Polarization. Potency, µM (series often up to 57.7 µM), without a hit: at the highest dose activity, negative = inhibition, most hits filed as inhibitors. AID 1468, 2008. 280,000 compounds, 0.39% hits. K18 P301L tau heparin fibrillization, Alexa594 FP, 6 h; note: potency is the fitted concentration of half-maximal effect; nearly all actives have a fitted effect of over 55% in size
Target sequence (P10636 561-689 P618L limits assumed): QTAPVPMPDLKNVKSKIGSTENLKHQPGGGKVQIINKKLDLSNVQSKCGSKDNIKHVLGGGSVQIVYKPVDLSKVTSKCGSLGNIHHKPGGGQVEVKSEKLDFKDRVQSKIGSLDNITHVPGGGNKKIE
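Quantitative HTS format: compounds meet 15 uM recombinant K18 P301L tau and Alexa 594-tau tracer in 100 mM sodium acetate pH 7; 20 uM heparin triggers fibrillization at 37 C over 6 hr; FP gives the signal.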
FBPA coupling cs: qHTS Assay for Inhibitors of Fructose-1,6-bisphosphate Aldolase from Giardia Lamblia: Coupling assay counterscreen; coupling enzyme system counterscreen, AmpLite Red fluorescence; activity change, negative = inhibition, % at 58.2 µM, hits read low; 290,000 compounds, 0.67% hits; AID 2472, 2010; in the data active = activity change below about -30%
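Counterscreen of the coupled detection system alone, without aldolase: glyceraldehyde-3-phosphate coupling enzymes plus AmpLite Red readout. Compounds at 57.5 uM final, 10 min RT preincubation, 20 min RT reaction, fluorescence 525/598 nm.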
Sfp inh: qHTS Assay for Inhibitors of Bacillus subtilis Sfp phosphopantetheinyl transferase (PPTase); 4'-phosphopantetheinyl transferase ffp (Bacillus subtilis), Q9F4F7; Biochemical Sfp PPTase activity, qHTS; Potency, µM, inactives show largest response in the series, negative = inhibition, hits mostly inhibitors; 310,000 compounds, 3.5% hits; AID 1490, 2009;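 note: the enzyme is Sfp with the accession as filed and its product quenches rhodamine fluorescence; potency is the fitted concentration of half-maximal effect; 0% = enzyme reaction without inhibitor and -100% = no enzyme wells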
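With Hepes-Na pH 7.6 buffer containing 10 mM MgCl2, Sfp (15 nM) modified BHQ-2-YbbR (12.5 uM) using rhodamine-CoA (5 uM). Two reads 30 minutes apart at 525/598 nm yielded each well's rate.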
Tau fibril ThT: qHTS for Inhibitors of Tau Fibril Formation, Thioflavin T Binding | Microtubule-associated protein tau (Homo sapiens), P10636 | recombinant tau K18 P301L (four-repeat tau fragment), heparin-induced fibrillization, ThT fluorescence | Potency, µM (doses to about 57.4 µM), for the others: top-dose activity, negative = inhibition, actives largely listed as inhibitors | 270,000 compounds, 2.1% hits | AID 1460, 2008; note: potency is the fitted concentration of half-maximal effect; nearly all actives have a fitted effect of over 55% in size
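Aggregation was driven by heparin (20 uM final) acting on recombinant tau […] bearing P301L in 100 mM sodium acetate pH 7; fibrils were detected with Thioflavin T.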
The depositor's hits bear a star; ? = inconclusive; . = no result shown; ! = not confirmed by another sample; [ ] = another dose, or the depositor's remark. Unless noted, calls come from the whole dose curve; as a rule, active = well fitted curve in the direction sought with a large enough effect; inconclusive = small, poorly fitted or top-dose-only effect, or another doubt; inactive = no such curve, though single readings can be large; an effect the other way counts as inactive or inconclusive. Unless noted, % is set by controls: 0 for no effect and ±100 for the full control effect.

SMILES | Tau fluor counter | G9a block | Tau fibril FP | FBPA coupling cs | Sfp inh | Tau fibril ThT
O=C(CNCC1CCCO1)NCc1ccco1 (centres undefined) | 1% | 8.9µM* | 3% | 2 | 45µM* | 4%
S=c1nc[nH]c2c1[nH]c1ccc(Cl)cc12 | -2% | 1.4µM* | -8% | 3 | 8% | 3%
CCSc1nc(-c2ccccc2)nc2c1Cc1c(CO)cnc(C)c1O2 | -7% | 0%[59 µM] | -7% | . | . | -6%
CC(=O)c1ccc(NC(=O)Nc2sc3nc4n(c(=O)c3c2C)CCC(C)CC4)cc1 (centres undefined) | 13µM*[quencher] | -35%[59 µM] | ? | . | . | ?
COc1cccc(C(=O)CSc2nnc(CNc3nc(-c4ccccc4)cs3)n2C)c1 | -26% | 8.9µM* | 7% | -1 | -3% | ?
O=c1c2ccccc2nc2oc3ccccc3n12 | . | 25µM* | . | 2 | ? | .
O=C(Nc1nc2c(s1)CCCC2)c1cc(-c2ccccc2)nc2ccccc12 | -18% | 13µM* | -5% | 0 | -10% | -5%
CCOC(=O)c1c(NC(=O)CSc2cn(CCNC(=O)c3ccccc3OC)c3ccccc23)sc2c1CCCC2 | -14% | 1%[59 µM] | -2% | . | . | -3%
O=C(O)Cc1sc(Nc2cccc3ccccc23)nc1-c1ccc(F)cc1 | . | 45µM* | . | 2 | 1% | .
CC(C)CC(=O)Nc1ccc(S(=O)(=O)NCc2ccco2)cc1 | -9% | 18µM* | -13% | 2 | 8% | 0%
CCc1nnc(NS(=O)(=O)c2ccc(NC(=O)/C=C/c3ccc(F)cc3)cc2)s1 | -12% | 56µM* | -1% | 7 | 24% | 8%
CNC(=S)N/N=C/c1ccc(-c2ccc(C(=O)O)cc2)o1 | -9% | . | -3% | 1 | 45µM* | ?
COc1cccc(/C=C/C(=O)Nc2ccc3c(c2)OCCO3)c1OC | -21% | -33% | 10% | 0 | 14% | ?
COc1ccc(S(=O)(=O)Nc2ccc(Cc3ccncc3)cc2)cc1C | . | . | . | . | -2% | .
CCOc1ccc(C(=S)NC2CCCCC2)cc1 | -18% | 10µM* | -1% | 1 | 6% | ?
Cc1ccc(NC(=O)CN(C)C(=O)Cc2c(Cl)cccc2Cl)cc1 | . | -2%[59 µM] | . | -3 | 7% | .
COc1c[nH]n(C2CCCCC2)c(=O)c1=O | -11% | 22µM* | 10% | 0 | -4% | -11%
Cc1[nH]c2ccccc2c1/C=N/NC(N)=S | -18% | -26%[59 µM] | -2% | -1 | -5% | ?
CC(Nc1ccc(N2CCOCC2)cc1)C(=O)N1c2ccccc2CC1C (centres undefined) | ? | . | -4% | -26 | 10µM* | ?
CCN1CCN(c2ccc(S(=O)(=O)N(CC)CC)cc2[N+](=O)[O-])CC1 | 10% | ? | 4% | 0 | 0% | 7%
COc1ccc(CN2CCN(C(=O)c3cccnc3)CC2)cc1Br | -7% | 18µM* | -4% | 0 | 79µM* | -18%
COc1ccccc1N1CCN(CCCCCCOc2ccc(F)cc2)CC1 | -19% | 50µM* | 8% | -1 | -4% | ?
S=C(c1ccc(-c2ccccc2Cl)o1)N1CCCCC1 | -17% | ? | ? | 3 | 40µM* | ?
CCc1cccc(NC(=O)CSC2=NS(=O)(=O)c3ccccc32)c1 | -18% | 8.9µM* | -17% | 5 | 14µM* | ?
COc1ccc(NC(=O)[C@H]2O[C@@H]3OC(C)(C)O[C@@H]3[C@H]3OC(C)(C)O[C@H]32)c(OC)c1 | -5% | -2%[59 µM] | -3% | . | . | 1%
SMILES | Tau fluor counter | G9a block | Tau fibril FP | FBPA coupling cs | Sfp inh | Tau fibril ThT
COCCNC(=O)c1ccccc1NC(=O)c1ccccc1SC | -2% | 4.5µM* | 5% | 1 | 56µM* | 2%
COc1ccc2c(c1)c1c(c(=O)n(-c3ccccc3C)c(=O)n1Cc1cccc(C(F)(F)F)c1)n2C | -5% | -6%[59 µM] | -6% | . | . | 6%
CCn1c(CC(=O)Nc2ccc(C)cc2)n[nH]c1=S | 5% | 5µM* | 7% | 1 | 0% | 4%
c1ccc(COc2ccc(Nc3ncnc4nc[nH]c34)cc2)cc1 | 14µM*[quencher] | -5% | 18% | 1 | 11% | ?
CC12CCC(C(=O)NNc3ccccc3)(OC1=O)C2(C)C (centres undefined) | 6% | 56µM* | -5% | 0 | 19% | 5%
Cc1cc(C)nc(SCC(=O)Nc2ccccc2[N+](=O)[O-])n1 | -9% | 8% | 5% | 1 | 18% | -10%
N#CCC(=O)c1sccc1-n1cccc1 | -4% | 13µM* | 3% | -8 | 11% | ?
O=C1/C(=C/c2ccccc2[N+](=O)[O-])COc2ccccc21 | ? | ? | ? | -3 | 1% | 13µM*
O=C(CCN1C(=O)/C(=C/c2ccc(F)cc2)SC1=S)NNC(=O)c1ccncc1 | -2% | 10% | -10% | -2 | -2% | -16%
CCOC(=O)/C=C/CCC/C=C/C(=O)c1ccccc1 | 9% | . | 14% | 1 | -21% | ?
COc1cc(OC)c(NC(=O)CCc2ccccc2)cc1Cl | -12% | 7%[59 µM] | 2% | 0 | 3% | -14%
O=C(Nc1ccc2c(c1)CCC2)c1ccc(F)cc1 | -5% | -6% | 5% | -6 | 11% | -6%
CCCc1nn2c(=O)cc(COC(=O)C3CCCCC3)nc2s1 | -7% | 7%[59 µM] | -7% | . | . | -13%
Cc1onc(C(=O)Nc2c(C)n(C)n(-c3ccccc3)c2=O)c1[N+](=O)[O-] | ? | . | -12% | -31* | 79µM* | .

Bioassay records: PubChem, National Center for Advancing Translational Sciences (NCATS)
